Most compounds without a hit are left out; they make up all but 1.6% or so of the library.
KCNQ2 block = blocks the rat KCNQ2 potassium channel; 1.1% of 310,000 active; AID 2156; B-score at 10 µM; CHO-K1 KCNQ2, FluxOR thallium flux, 20 min; hits give low values; O88943;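 active means fluorescence ratio B-score at most minus 3 library SDs, with starting brightness B-score within 2 library SDs, cut at about -5.5 in these data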
KCNQ2 enhance = enhances the rat KCNQ2 potassium channel; AID 2239; CHO-K1 KCNQ2, FluxOR thallium flux fluorescence; hits give high values; 0.54% of 310,000 active; B-score at 10 µM;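 active means fluorescence ratio B-score at least 3 SD of library B-scores, with initial fluorescence B-score within 3 of them, cut at about 5.3 in these data; same plate scores as AID 2156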;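 further: B-score of peak minus minimum over baseline fluorescence ratio after K+ and Tl+ stimulus; positive B-score means potentiation of KCNQ2 with more thallium influx and brighter signal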
Kir21 confirm = confirmation of mouse Kir2.1 potassium channel inhibitors. shares compounds with KCNQ2 enhance. Tl flux remaining, % of negative control (hits give low values), % at 10 µM. Kir2.1-expressing cells, FluxOR thallium flux fluorescence; hits give low values. 41% of 2,300 active;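 active means Primary-screen hit whose thallium flux fell at least 3 control SD below untreated wells in both duplicates, with normal baseline fluorescence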
HEK293 ctr = parental HEK293 activity in Kir2.1 inhibitor counter-screen. shares compounds with KCNQ2 enhance. parental HEK293 cells, FluxOR thallium flux fluorescence; 0% = unstimulated blank wells. FluxOR signal as % of negative control (100 = no effect), % at 10 µM. 19% of 2,300 active. AID 2105;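 active means dye signal at least 3 control SD above or below untreated wells in both duplicates, raw fluorescence within 3, either direction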;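 further: percent is based on the flux ratio of peak minus minimum fluorescence over baseline F0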
CHO-K1 Tl ctr = parental CHO-K1 activity in KCNQ2 potentiator counter-screen | shares compounds with KCNQ2 enhance | parental CHO-K1 cells, FluxOR thallium flux fluorescence; zero = vehicle mean+3SD, 100% = vehicle-minus-blank window | activity increase over 3SD of controls, % at 10 µM | 43% of 1,200 active | AID 2282;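 active means signal rise of at least 3 SD above the untreated control mean, in both duplicate wells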;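 further: counter screen of KCNQ2 potentiator hits so any rise reflects channel-independent effects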
KCNQ1 pot spec = tests whether KCNQ2 potentiators also act on human KCNQ1. shares compounds with KCNQ2 enhance. CHO KCNQ1 stable, FluxOR thallium flux fluorescence; beyond 3SD, as % of vehicle-control signal. activation over 3SD threshold, % at 10 µM. 28% of 1,200 active. AID 2283;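 active means fluorescence ratio rise of at least 3 SD of vehicle wells above their mean, in both replicate wells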
Target sequence (P51787 whole entry, looked up): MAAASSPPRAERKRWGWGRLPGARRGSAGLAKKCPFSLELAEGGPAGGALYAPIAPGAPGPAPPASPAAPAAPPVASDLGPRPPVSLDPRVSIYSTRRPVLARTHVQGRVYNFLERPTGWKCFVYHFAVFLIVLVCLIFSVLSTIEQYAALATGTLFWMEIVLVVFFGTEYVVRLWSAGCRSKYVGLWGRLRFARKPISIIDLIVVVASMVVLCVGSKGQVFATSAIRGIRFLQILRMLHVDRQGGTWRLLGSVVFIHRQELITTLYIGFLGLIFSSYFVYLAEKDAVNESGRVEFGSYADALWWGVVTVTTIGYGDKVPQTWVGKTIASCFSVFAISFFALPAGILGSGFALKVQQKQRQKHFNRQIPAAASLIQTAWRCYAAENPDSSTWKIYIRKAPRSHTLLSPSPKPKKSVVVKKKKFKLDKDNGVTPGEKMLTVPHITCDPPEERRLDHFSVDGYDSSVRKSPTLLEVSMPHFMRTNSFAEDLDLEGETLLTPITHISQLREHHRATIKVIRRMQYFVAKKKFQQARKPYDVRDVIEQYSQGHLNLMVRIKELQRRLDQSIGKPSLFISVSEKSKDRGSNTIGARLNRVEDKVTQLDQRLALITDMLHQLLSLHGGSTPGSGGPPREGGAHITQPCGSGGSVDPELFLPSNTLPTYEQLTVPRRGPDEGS
KCNQ2 pot conf = rat KCNQ2 channel potentiator confirmation; potentiation, less the hit threshold, % at 10 µM; 68% of 1,200 active; shares compounds with KCNQ2 enhance; CHO-KCNQ2 cells, FluxOR thallium flux fluorescence;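 active means fluorescence ratio rising 3 SD or more over the vehicle control mean in both replicates, plus primary screen hit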;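 further: peak minus minimum thallium fluorescence divided by baseline after K/Tl stimulus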
Kir2-1 sel = tests whether KCNQ2 potentiators also affect mouse Kir2.1. shares compounds with KCNQ2 enhance. HEK293 Kir2.1, FluxOR thallium flux fluorescence. activity over 3SD threshold, % at 10 µM. 2% of 1,200 active. AID 2345;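 active means fluorescence ratio rise of at least 3 SD above the vehicle-control mean, seen in both replicates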
KCNQ2 W236L MoA = KCNQ2 potentiators acting on retigabine-insensitive rat KCNQ2 W236L mutant | shares compounds with KCNQ2 enhance | 10% of 940 active | current increase over 3SD of negative controls (%), hits give high values, % at 25 µM | AID 2558 | CHO KCNQ2-W236L, automated patch clamp current;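 active means current increase at least 3 SD of the untreated controls above them in both duplicate recordings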
Of the large screens only hits and unclear results are named; the others gave an inactive call (follow-up assays come after a bar, where shown).

O=[N+]([O-])c1ccc(S(=O)(=O)N2CCN(c3ccc(N4CCOCC4)nn3)CC2)cc1	none (no result: KCNQ2 enhance)
COc1ccc(Br)cc1/C=N/Nc1cccc(C(=O)O)c1	none
O=C(O)c1cc(NN=C2c3ccccc3-c3ccccc32)ccc1Cl	KCNQ2 enhance 9.2 | Kir21 confirm inactive | HEK293 ctr inactive | CHO-K1 Tl ctr 51 | KCNQ1 pot spec inactive | KCNQ2 pot conf 51 | Kir2-1 sel inactive | KCNQ2 W236L MoA 22%
Cc1cc(NC(=O)CSc2nc3c(C)c(C)ccc3cc2C)no1	KCNQ2 enhance 5.9 | Kir21 confirm inactive | HEK293 ctr inactive | CHO-K1 Tl ctr inactive | KCNQ1 pot spec inactive | KCNQ2 pot conf inactive | Kir2-1 sel inactive
CCN(CC)S(=O)(=O)c1ccc(N2CCOCC2)c(NC(=O)c2cccc3ccccc23)c1	none (no result: KCNQ2 enhance)
O=C(COC(=O)c1ccccc1NCCO)NCCc1ccccc1	none
Cn1cccc1C(=O)NCc1ccc(S(N)(=O)=O)cc1	none
COC(=O)C1=CC(C(=O)c2cccs2)=NN(c2ccc(OC)cc2)C1C(=O)OC (centres undefined)	none (no result: KCNQ2 enhance)
C/C(CC(=O)Nc1ccccc1C#N)=N\NC(=O)c1ccncc1	none
O=C(Nc1ccccc1N1CCCC1)c1ccc(Cl)cc1Cl	none (no result: KCNQ2 enhance)
O=S(=O)(Nc1ccccc1N1CCOCC1)c1ccc(F)c(Cl)c1	none (no result: KCNQ2 enhance) | Kir21 confirm 46% | HEK293 ctr inactive
Cc1cccc(N(C(=O)c2ccc(CN3CCOCC3)o2)C(C(=O)NC(C)(C)C)c2ccc(F)cc2)c1 (centres undefined)	none (no result: KCNQ2 enhance)
Cn1c(=O)c(=O)n(C)c2cc(S(=O)(=O)CCC(=O)Nc3c(F)c(F)c(F)c(F)c3F)ccc21	none
CCOC(=O)N1CCN(C(=O)c2cn(CC(C)C)c(=O)c3c2c2ccccc2n3C)CC1	none (no result: KCNQ2 enhance)
C=CCn1c(=O)c(C(=O)Nc2ccc(C)cc2)c(O)c2ccccc21	none (no result: KCNQ2 enhance)
C=CCNC(=O)COc1coc(CN2CCN(C(=O)c3ccco3)CC2)cc1=O	none (no result: KCNQ2 enhance)
S=c1nc(Cc2ccc(Cl)cc2)[nH]c2ccccc12	KCNQ2 enhance 11.1 | Kir21 confirm inactive | HEK293 ctr 158.5% | CHO-K1 Tl ctr inactive | KCNQ1 pot spec inactive | KCNQ2 pot conf 6.1 | Kir2-1 sel inactive | KCNQ2 W236L MoA inactive
CC(O)CNc1nc2ccccc2n1-c1ncnc2sc3c(c12)CCC3 (centres undefined)	none (no result: KCNQ2 enhance) | Kir21 confirm 78% | HEK293 ctr inactive
COc1ccc(C(C)=O)cc1CSc1ccc2c(c1)OCCO2	none (no result: KCNQ2 enhance)
COc1ccccc1CNC(=O)CSCc1cnn(-c2ccccc2)c1-n1cccc1	none (no result: KCNQ2 enhance) | Kir21 confirm inactive | HEK293 ctr inactive
COc1cc2c(cc1OC)C(Nn1cnnc1)=NC1(CCCC1)C2	none
O=C(CN(Cc1ccccc1Cl)S(=O)(=O)c1ccc(Cl)cc1)N/N=C/c1ccc(C(=O)O)cc1	none
CC(C)COCc1ccc(O)c2ncccc12	KCNQ2 enhance 7.7 | Kir21 confirm inactive | HEK293 ctr inactive | CHO-K1 Tl ctr inactive | KCNQ1 pot spec 11 | KCNQ2 pot conf 51 | Kir2-1 sel inactive | KCNQ2 W236L MoA inactive
S=c1nc(COc2ccccc2)[nH]c2ccccc12	KCNQ2 enhance 20.5 | Kir21 confirm inactive | HEK293 ctr 479.0% | CHO-K1 Tl ctr 1.8 | KCNQ1 pot spec inactive | KCNQ2 pot conf 62.9 | Kir2-1 sel inactive | KCNQ2 W236L MoA inactive
O=C(O)/C=C/C(=O)OC1CC2CCC1C2 (centres undefined)	none (no result: KCNQ2 enhance)
CC(=O)Nc1cccc(OCC(=O)NC(C)c2ccc3ccccc3c2)c1 (centres undefined)	none | Kir21 confirm 56% | HEK293 ctr inactive
NC(=S)c1c(Cl)cc(C(F)(F)F)cc1Cl	none (no result: KCNQ2 enhance)
Cc1cc(C(=O)CSc2nc3ccccc3o2)c(C)n1CC1CCCO1 (centres undefined)	none
CCCc1cc(C(=O)N2CCCN(C)CC2)cs1	none

Screening data (PubChem BioAssay)
